From PubChem BioAssay (NCATS) come the findings set out here.

Assay [1] in a line: Cytotoxicity counterscreen for inhibitors of SARS-CoV-2 cell entry (AID 1645845). For activity change, negative = cytotoxicity: % is set by controls: 0 for no effect and ±100 for the full control effect. Note: nearly all actives have a fitted effect of over 50% in size. To be noted: outcome: dose series up to 57.1 µM unless noted. Summed up:
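Expi293F/hACE2 cells seeded overnight; cpd pin-transferred in DMSO, 1 h preincubation, + media, 48 h 37 C 5% CO2; ATPLite 1step luminescence; normalized to cells and no cells.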

Assay [2] is described as follows: Primary qHTS to identify inhibitors of SARS-CoV-2 cell entry (AID 1645846). Note: nearly all actives have a fitted effect of over 45% in size. To be noted: SARS-CoV-2 pseudovirus cell entry assay, luminescence; activity change, negative = inhibition: at 57.1 µM (top of the series) unless noted. Summed up: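 HEK293 cells stably expressing human ACE2, pre-treated 1 h with compound, then infected with MLV particles pseudotyped with Wuhan-Hu-1 spike (C-terminal 19-aa truncation). Luciferase luminescence after 48 h at 37 °C, normalised to spike PP and bald PP.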

Results filed as inconclusive are left out. Active and inactive are the calls of the source. Calls come from the whole dose curve.
Potency is the fitted concentration of half-maximal effect.

As to `O=C(O)CNC(=O)c1nc(Cl)c2ccccc2c1O`, the Potency entry in assay [1] was “inactive”. In addition, the activity change, negative = inhibition in assay [2] is -5.6%.

For the compound `CCC(=O)O[C@]1(C(=O)CO)CC[C@H]2[C@@H]3CCC4=CC(=O)CC[C@]4(C)[C@H]3CC[C@@]21C`, the Potency result in assay [1] and in assay [2] was “inactive” each time.

Regarding `COc1ccc([C@@H]2CC(=O)c3c(O)cc(O[C@@H]4O[C@H](CO[C@@H]5O[C@@H](C)[C@H](O)[C@@H](O)[C@H]5O)[C@@H](O)[C@H](O)[C@H]4O)cc3O2)cc1O`, the Potency entry in assay [1] and in assay [2] was “inactive” in each case.

In the case of `COC(=O)C1=C(C)NC(c2ncc(F)cc2F)=N[C@@H]1c1ccc(F)cc1Cl`, the Potency result in assay [1] is “inactive”. Further, the activity change, negative = inhibition in assay [2] was -19.4%.

On to `COc1ccc(Oc2cc(NCCC(F)(F)F)c3ncc(-c4ccc(C(=O)NC5CC5)c(C)c4)n3n2)c(F)c1F`, for which the Potency result in assay [1] was “inactive”. In addition, the activity change, negative = inhibition in assay [2] is -12.1%.

For `Cc1c(F)cccc1NC(=O)Nc1ccc(Cl)c(S(=O)(=O)[C@H]2CCCNC2)c1O`, the Potency result in assay [1] and in assay [2] was “inactive” in each case.

As to `CCc1cccc2c3c([nH]c12)[C@@](CC)(CC(=O)O)OCC3`, in assay [1], the Potency entry was “inactive”. Further, the activity change, negative = inhibition in assay [2] is -19.9%.

As for `COc1cc(C(=O)O)ccc1NC(=O)[C@@H]1N[C@@H](CC(C)(C)C)[C@](C#N)(c2ccc(Cl)cc2F)[C@H]1c1cccc(Cl)c1F`, the Potency result in assay [1] is “inactive”. The activity change, negative = inhibition in assay [2] amounted to 1.92%.

With `NS(=O)(=O)Oc1ccc2c3c(c(=O)oc2c1)CCCCC3`, the Potency result in assay [1] and in assay [2] was “inactive” each time.

`Nc1cccc2c1CN([C@H]1CCC(=O)NC1=O)C2=O`: the Potency entry in assay [1] was “inactive”. In addition, the activity change, negative = inhibition in assay [2] is -16.6%.

As for `C[C@H]1Oc2cc(cnc2N)-c2c(nn(C)c2C#N)CN(C)C(=O)c2ccc(F)cc21`, the Potency entry in assay [1] was “inactive”. Also, the activity change, negative = inhibition in assay [2] was -7.26%.

As for `COc1ccc(Cl)c(Nc2nc3ccccc3nc2NS(=O)(=O)c2cccc(NC(=O)C(C)(C)N)c2)c1`, in assay [1], the Potency entry is “inactive”. For the same compound, the activity change, negative = inhibition in assay [2] was -26.9%.

Take `NCC(=O)Nc1cncc(-c2nn3c(=O)cc(N4CCNCC4)nc3s2)c1`: in assay [1], the Potency result is “inactive”. Besides, the activity change, negative = inhibition in assay [2] is -55.5%.

With `CONC(=O)Nc1ccc(-c2sc3c(c2CN(C)C)c(=O)n(-c2ccc(OC)nn2)c(=O)n3Cc2c(F)cccc2F)cc1`, the Potency entry in assay [1] is “inactive”. Moreover, the activity change, negative = inhibition in assay [2] is -24.2%.

For the compound `Nc1nc2cc(-c3ccc4ncc(C(=O)N5CCOCC5)n4c3)ccc2o1`, the Potency result in assay [1] and in assay [2] was “inactive” throughout.

Regarding `COCCNc1cc(NC(=O)N2CCCc3cc(CN4CCN(C)CC4=O)c(C=O)nc32)ncc1C#N`, the activity change, negative = cytotoxicity in assay [1] is 2.9% [at 11.3 µM] (inactive). In addition, the activity change, negative = inhibition in assay [2] is -9.55% [at 11.3 µM].

Turning to `CC(=O)[C@]1(N)Cc2c(O)c3c(c(O)c2[C@@H](O[C@H]2C[C@H](O)[C@H](O)CO2)C1)C(=O)c1ccccc1C3=O`, the Potency entry in assay [1] and in assay [2] was “inactive” throughout.

With `C=CC(=O)N1CCC(CNc2ncnc(N)c2-c2ccc(Oc3ccccc3)cc2)CC1`, the Potency result in assay [1] was “inactive”. Also, the activity change, negative = inhibition in assay [2] was -20.9%.

On to `COc1ccc(-n2cnc3cc(C(=O)N4CCCCC4)ccc32)cc1`, for which, in assay [1], the Potency result was “inactive”. The activity change, negative = inhibition in assay [2] turned out to be 0.509%.

Turning to `Cn1c(-c2ccccc2C(F)(F)F)nnc1C12CCC(c3noc(C4CC(F)(F)C4)n3)(CC1)CC2`, the Potency entry in assay [1] is “inactive”. Moreover, the activity change, negative = inhibition in assay [2] is -12.8%.

For the compound `CC(C)(O)CC[C@@H](O)[C@](C)(O)[C@H]1CC[C@@]2(O)C3=CC(=O)[C@@H]4C[C@@H](O)[C@@H](O)C[C@]4(C)[C@H]3CC[C@]12C`, in assay [1], the Potency entry was “inactive”. Moreover, the activity change, negative = inhibition in assay [2] is -22.8%.

With `CC1Cc2ccccc2N1C(=O)Cc1nc(N2CCOCC2)cc(=O)[nH]1` (configuration not stated), the Potency entry in assay [1] was “inactive”. The activity change, negative = inhibition in assay [2] is -26.2%.

In the case of `Cn1cc(-c2ccc(F)c(C(F)(F)F)c2)nc1C1CCN(c2ncnc3[nH]ncc23)CC1`, the Potency entry in assay [1] and in assay [2] was “inactive” throughout.

Regarding `NCc1ccc(OCCCc2sc(-c3ccc4c(c3)/C(=N/Nc3nc5ccccc5s3)CCC4)nc2C(=O)O)cc1`, the Potency entry in assay [1] is “inactive”. For the same compound, the activity change, negative = inhibition in assay [2] turned out to be 1.79%.

In the case of `CCN(C(=O)c1ccccc1OC)c1cc2c(cc1N1CCNC[C@H]1C)n(C)c(=O)n2C`, the Potency entry in assay [1] is “inactive”. Moreover, the activity change, negative = inhibition in assay [2] was -9.57%.

For the compound `Cc1cc(I)ccc1Nc1c(C(=O)NOCC2CC2)cc(F)c(F)c1F`, the Potency in assay [1] is 17.8 µM (active); in assay [2], 12.6 µM (active).

On to `Nc1nc(F)nc2c1ncn2[C@@H]1O[C@H](COP(=O)(O)O)[C@@H](O)[C@@H]1O`, for which, in assay [1], the Potency entry was “inactive”. The activity change, negative = inhibition in assay [2] was found to be 0.103%.

Take `COC(=O)C1=C(C)NC(c2ncc(F)cc2F)=N[C@H]1c1ccc(F)cc1Cl`: the Potency entry in assay [1] and in assay [2] was “inactive” throughout.

Consider `CN(CCOc1ccc(-c2ccc3c(c2)OCO3)cc1C(C)(C)C)CC(=O)O`, for which, in assay [1], the Potency result is “inactive”. Also, the activity change, negative = inhibition in assay [2] is -18.5%.

Take `COc1cccc(Nc2ncnn3ccc(CN4CC[C@@H](N)[C@H](O)C4)c23)c1`: the Potency result in assay [1] and in assay [2] was “inactive” in each case.

As to `COc1cc2c3c(n(CCCNCCO)c(=O)c2cc1OC)-c1cc2c(cc1C3=O)OCO2`, the Potency in assay [1] is 7.94 µM (active). Further, the activity change, negative = inhibition in assay [2] was -96.5%.
